From the supplement of paper PMC3334620
In all, about 33,000 sequences were measured (“E-score (-0.5 to 0.5)”: median about -0.041, highest 2% from about 0.37 on). Only a selection was taken, and the highest values are over-represented in it overall.

Biological target: T1, Ecm22 (UniProt Q05958)
T1 sequence: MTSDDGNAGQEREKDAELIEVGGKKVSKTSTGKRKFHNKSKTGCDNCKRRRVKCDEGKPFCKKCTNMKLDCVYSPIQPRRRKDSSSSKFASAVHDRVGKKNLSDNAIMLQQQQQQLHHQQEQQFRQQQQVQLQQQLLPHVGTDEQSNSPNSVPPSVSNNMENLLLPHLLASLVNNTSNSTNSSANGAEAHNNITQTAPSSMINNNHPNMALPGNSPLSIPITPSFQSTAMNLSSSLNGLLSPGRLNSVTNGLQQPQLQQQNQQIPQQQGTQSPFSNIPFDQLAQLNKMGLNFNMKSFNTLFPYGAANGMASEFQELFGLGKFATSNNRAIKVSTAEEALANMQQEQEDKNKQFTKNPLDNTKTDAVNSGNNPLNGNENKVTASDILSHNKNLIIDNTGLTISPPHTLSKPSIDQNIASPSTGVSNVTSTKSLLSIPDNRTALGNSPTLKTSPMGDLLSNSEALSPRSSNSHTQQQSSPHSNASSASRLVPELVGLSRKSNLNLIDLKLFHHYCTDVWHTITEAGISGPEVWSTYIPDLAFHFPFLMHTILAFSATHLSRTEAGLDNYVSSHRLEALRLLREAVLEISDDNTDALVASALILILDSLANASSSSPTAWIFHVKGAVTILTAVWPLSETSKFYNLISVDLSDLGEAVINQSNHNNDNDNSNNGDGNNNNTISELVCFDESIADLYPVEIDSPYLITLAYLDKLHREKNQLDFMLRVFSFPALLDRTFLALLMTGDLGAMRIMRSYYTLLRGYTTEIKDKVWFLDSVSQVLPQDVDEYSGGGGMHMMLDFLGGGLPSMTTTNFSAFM
Experiment: PBM E-score (8-mer binding enrichment) (E-score (-0.5 to 0.5)); higher = stronger / more preferred TF binding
Conditions: protein concentration: 200 nM; construct: GST-full length
Method in brief: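 Universal all-10-mer Agilent arrays, double-stranded by primer extension on fresh or once-stripped slides, were probed with about 100-200 nM GST-tagged yeast transcription factors made by PURExpress. Fluorescent anti-GST detected bound protein, and masliner normalised the scans. E-scores from the Universal PBM Analysis Suite were given to each ungapped eight-base word pooled with its reverse complement.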

| Sequence | PBM E-score |
| --- | --- |
| ACTTCACC | 0.0335 |
| CCCGAAGC | -0.0995 |
| ACTTACGA | 0.393 |
| AGCTCGTG | 0.182 |
| CAAGACTC | -0.126 |
| AATCGTAG | 0.211 |
| AGCAACGC | 0.0942 |
| CAGTACAA | -0.0343 |
| CTCCTCTC | -0.0778 |
| ACGCCGTG | -0.146 |
| AGAACGAA | 0.422 |
| GAGTCGCA | 0.133 |
| CAACGAAC | 0.272 |
| CACGAACC | 0.0995 |
| GATTAGCC | 0.0338 |
| AGTTAAGC | 0.0271 |
| ACGTACGG | 0.362 |
| AAGTCGTG | -0.0717 |
| TCGACAAA | 0.178 |
| ACTACGGC | -0.0479 |
| ACAGCACC | -0.276 |
| AATCGACC | -0.0105 |
| ACGATACT | 0.313 |
| CATCGTCC | 0.0413 |
| ACGCTGCA | -0.0508 |

| Sequence | PBM E-score |
| --- | --- |
| ACCGATAA | 0.116 |
| CCGTTCCG | 0.441 |
| GAGTACGC | -0.0338 |
| ACAAATTC | 0.0192 |
| GGCCACCA | -0.161 |
| ACTTCGTC | 0.00917 |
| ATCGATGA | -0.0837 |
| CTTCGTTA | 0.303 |
| AAAGGTCG | 0.00556 |
| CGGATCGA | 0.219 |
| ACGACGTG | 0.372 |
| CTAGACAG | -0.189 |
| AGCAACGG | 0.203 |
| ACATACGG | 0.321 |
| GAACGGGA | 0.327 |
| GTCGTAGA | 0.4 |
| ACCCACAA | 0.105 |
| CACACATC | -0.226 |
| CAATCGTA | 0.389 |
| CAGTTCCG | 0.14 |
| ACCGTTTA | 0.432 |
| GCCGTAGC | 0.163 |
| CAACAACG | 0.209 |
| AGGGTTAT | -0.0839 |
| ACCCGTAA | 0.179 |

| Sequence | PBM E-score |
| --- | --- |
| CGTACAAG | 0.416 |
| ACGACGCA | 0.412 |
| ACAGTAAT | -0.0196 |
| TCAAACAA | -0.155 |
| ACGTCGTC | 0.175 |
| GTCCGTGA | 0.0485 |
| TCCGTAAA | 0.332 |
| AGTTTACC | -0.0268 |
| ACTTCGTG | 0.116 |
| AAGGAACC | 0.0815 |
| ACTGTGAG | -0.105 |
| CGCCAGTC | 0.014 |
| TCGTTAAA | 0.44 |
| ACCACCAT | -0.103 |
| CAGTCGTA | 0.418 |
| AGTTCGTC | 0.207 |
| TAGAACGA | 0.429 |
| CTCTACGC | 0.00503 |
| ACGAACAC | 0.318 |
| GAAATCTC | 0.129 |
| AACGAGAT | 0.438 |
| ACAAGCCG | -0.0164 |
| CGTACCGC | 0.47 |
| AGTTCTGC | 0.17 |
| GCCCGCAC | -0.0245 |

| Sequence | PBM E-score |
| --- | --- |
| CGGGTCGC | 0.187 |
| GGCTCGGA | 0.0976 |
| GGATCGTA | 0.434 |
| AAGCTCGT | 0.38 |
| CACGAGGG | 0.189 |
| GCGTATAC | 0.406 |
| AAAGAGTT | -0.264 |
| CTCTACGA | 0.37 |
| CCCGTATC | 0.327 |
| AATACGGT | 0.21 |
| ACGACAAT | 0.368 |
| CTTCGTTC | 0.47 |
| GCGAACGA | 0.397 |
| AAACGAAT | 0.453 |
| GTTAAGCA | -0.0308 |
| GCGTCGAA | 0.0462 |
| CCGCCTAG | -0.193 |
| GGGAACCC | 0.0178 |
| TACGTACA | 0.328 |
| ATCATCTC | 0.0439 |
| AGATACTG | -0.0213 |
| GAAACGGC | 0.2 |
| TAAACGGA | 0.433 |
| CAGAACGC | -0.0854 |
| CATCGTAG | 0.261 |

| Sequence | PBM E-score |
| --- | --- |
| AACCCGAG | 0.267 |
| ATAAACGC | 0.192 |
| ATTCCGAC | -0.0388 |
| ACGAGATG | 0.365 |
| CACCACAG | -0.132 |
| AGGCCCCA | -0.182 |
| ACTTCGAG | -0.105 |
| AACGAAGG | 0.398 |
| GATACGGC | 0.32 |
| ACAGAAGT | -0.182 |
| AGACGATG | 0.00668 |
| ATCTTTGA | -0.00074 |
| ATATCAAG | 0.0598 |
| AGTAGCGA | 0.153 |
| AATCGTCC | 0.0602 |
| AACGCTTG | -0.121 |
| AAGCTGCA | -0.0356 |
| CAGGCCTA | -0.218 |
| TAGGACGA | -0.216 |
| ATACGAAG | 0.466 |
| GGTACCTA | -0.1 |
| CCGAGGTA | 0.176 |
| AGAGACGC | 0.0019 |
| CCGTACAG | 0.388 |
| ATCGTTAC | 0.264 |

| Sequence | PBM E-score |
| --- | --- |
| ACGACGTA | 0.414 |
| CCGTACGC | 0.324 |
| CAGTACGA | 0.423 |
| CTATACTC | 0.0609 |
| ACTAAGGA | 0.1 |
| CACGAGTG | 0.106 |
| AGCTACGG | 0.112 |
| ATCGAGGA | 0.115 |
| CGTACGCA | 0.36 |
| TAGAGCCA | -0.288 |
| CAGGGGAA | -0.0465 |
| CCTTCGCA | 0.183 |
| AGTACAAG | 0.0646 |
| CCGGAGGA | -0.171 |
| CAAGGTGC | -0.235 |
| TAACCGTA | 0.375 |
| GGAGTAAA | 0.0078 |
| ACATTCGT | 0.37 |
| CTACGGAC | -0.07 |
| GCCGTTTA | 0.421 |
| CATGTACG | 0.399 |
| AAGCCCAG | -0.109 |
| TACGTAGA | 0.133 |
| ACAGTAAC | 0.00997 |
| ACCCGAAA | 0.14 |

| Sequence | PBM E-score |
| --- | --- |
| ATCGAGAG | 0.0766 |
| GCATACAA | 0.0278 |
| AAGTACGT | 0.171 |
| CCGTCGTA | 0.471 |
| AACGATTC | 0.377 |
| AGGGCGCG | -0.0881 |
| ATCATACA | 0.0909 |
| AACGTCGG | 0.17 |
| CGTTTAGA | 0.446 |
| GACTCGAC | 0.0219 |
| TTCGACAA | 0.0503 |
| ATTCGTGC | -0.00078 |
| CCAACGAC | 0.0154 |
| GACGACCA | 0.097 |
| ACAACTGT | -0.148 |
| GGTATTTA | -0.00022 |
| CGCAAGCC | 0.0725 |
| GACGTTCC | 0.141 |
| CGTATTTA | 0.369 |
| GACGTAAA | 0.154 |
| CTTTTGCC | -0.0531 |
| AAAGGCTT | -0.177 |
| CTTGCCGA | -0.0634 |
| GACGTACA | 0.211 |
| AAACGTGG | 0.133 |

| Sequence | PBM E-score |
| --- | --- |
| CAAGGGTA | -0.0852 |
| ACGACCGA | 0.394 |
| ACACGAAA | 0.224 |
| GATCGTCC | -0.0538 |
| ATACGGCG | 0.406 |
| GTGGCGTA | 0.042 |
| CTGTACAA | -0.0518 |
| ACCGTATC | 0.346 |
| ACGAGGAT | 0.387 |
| ACGCCACC | -0.0558 |
| CACGAGGC | 0.171 |
| CATACGGC | 0.3 |
| CCGTAGAA | 0.122 |
| CTCGTAAC | 0.428 |
| CGCTCGTC | 0.168 |
| ACACGAGG | 0.324 |
| CCATATCC | -0.0494 |
| AGACGACG | 0.23 |
| CGTTTACA | 0.405 |
| CTCTCGAA | -0.0852 |
| GATCAGGA | -0.069 |
| AGCCTGCG | -0.17 |
| CCGCTTAA | 0.291 |
| GACGATAC | 0.127 |
| CGAACGTC | 0.0995 |

| Sequence | PBM E-score |
| --- | --- |
| GAATACTA | 0.141 |
| AGAAACGG | 0.272 |
| GGTACAGA | -0.0866 |
| AACCGCGC | -0.0112 |
| GGGTACCA | -0.317 |
| CCGTACAA | 0.4 |
| AGTATGAA | 0.0349 |
| TCCTTAAA | -0.1 |
| CCCGGTAC | 0.078 |
| AATGCAGA | -0.0678 |
| GGCACCGA | -0.0384 |
| CTTTTATC | -0.0345 |
| CCGGTTAA | 0.132 |
| ACTCGCTC | 0.354 |
| CTTCGTAA | 0.413 |
| GAGGCGTA | 0.155 |
| ACTTTGGG | -0.263 |
| CCCATTAG | -0.248 |
| TAATACGA | 0.437 |
